{"source": "the supplement of paper PMC10849652", "note": "Targets with a hit are over-represented here; the source holds about 8,800 in all. About 0.5% of all pairs of compound and target were hits.", "data": [{"compound": "COC(=O)[C@H](CCSC)NC(=O)C1=C(C=C(C=C1)NC[C@H](CS)N)C2=CC=CC=C2", "experiment": "log2 fold change, soluble protein after heating vs DMSO (PISA); higher = thermal stabilisation; K562 lysate, 10 uM; active = over 0.2 and 3.5 SD of the protein, either way, in both replicates (recomputed)", "how_it_was_run": "(§1)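 Soluble protein was defined as the supernatant remaining after 21,000xg for 90 min, following pooling of heated aliquots and adjustment to 0.5% NP-40 at 4°C. Before that, crude K562 extract at 1 mg/mL protein in PBS pH 7.4 with 1 mM MgCl2 was treated with 10 μM compound for 30 min and heated for 3 min across 48°C-58°C. Quantification used TMTpro 16plex LC-MS/MS with channel sums equalised, and values are log-two fold changes in thermal stability relative to solvent controls from duplicates.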", "values": [{"target": "UPF3B (UniProt Q9BZI7)", "log2 fold change": "0.049 (inactive)"}, {"target": "YWHAQ (UniProt P27348)", "sequence (P27348 whole entry, looked up)": "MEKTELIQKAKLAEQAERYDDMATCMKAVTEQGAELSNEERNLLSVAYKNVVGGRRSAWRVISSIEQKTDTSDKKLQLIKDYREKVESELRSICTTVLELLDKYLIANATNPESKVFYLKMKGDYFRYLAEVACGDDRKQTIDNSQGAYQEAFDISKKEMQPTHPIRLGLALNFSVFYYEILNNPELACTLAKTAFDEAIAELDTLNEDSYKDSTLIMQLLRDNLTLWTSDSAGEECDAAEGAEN", "log2 fold change": "-0.045 (inactive)"}, {"target": "ZNF609 (UniProt O15014)", "log2 fold change": "0.013 (inactive)"}, {"target": "WRB (UniProt O00258)", "sequence (O00258 whole entry, looked up)": "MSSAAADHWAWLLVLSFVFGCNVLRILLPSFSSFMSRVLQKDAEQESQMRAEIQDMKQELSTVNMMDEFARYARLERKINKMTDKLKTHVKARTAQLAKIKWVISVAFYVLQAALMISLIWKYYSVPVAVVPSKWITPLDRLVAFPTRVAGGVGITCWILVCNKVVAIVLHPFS", "log2 fold change": "0.027 (inactive)"}, {"target": "VPS72 (UniProt Q15906)", "log2 fold change": "-0.134 (inactive)"}, {"target": "YTHDC2 (UniProt Q9H6S0)", "log2 fold change": "0.05 (inactive)"}, {"target": "WDR77 (UniProt Q9BQA1)", "log2 fold change": "-0.07 (inactive)"}, {"target": "ZC3HC1 (UniProt Q86WB0)", "sequence (Q86WB0 whole entry, looked up)": "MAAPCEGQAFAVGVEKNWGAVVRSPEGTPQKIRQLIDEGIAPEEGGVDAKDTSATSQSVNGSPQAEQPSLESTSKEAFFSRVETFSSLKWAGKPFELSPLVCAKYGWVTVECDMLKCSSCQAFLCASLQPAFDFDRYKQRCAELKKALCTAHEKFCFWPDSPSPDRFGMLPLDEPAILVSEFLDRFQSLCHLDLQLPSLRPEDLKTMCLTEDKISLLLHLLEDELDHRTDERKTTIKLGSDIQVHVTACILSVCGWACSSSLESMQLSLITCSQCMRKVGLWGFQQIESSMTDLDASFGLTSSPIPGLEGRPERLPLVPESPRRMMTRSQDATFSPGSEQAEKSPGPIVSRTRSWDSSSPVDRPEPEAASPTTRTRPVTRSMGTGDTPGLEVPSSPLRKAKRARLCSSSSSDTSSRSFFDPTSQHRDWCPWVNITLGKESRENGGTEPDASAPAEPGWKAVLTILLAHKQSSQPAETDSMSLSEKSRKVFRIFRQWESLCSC", "log2 fold change": "0.078 (inactive)"}, {"target": "ZNF217 (UniProt O75362)", "log2 fold change": "-0.037 (inactive)"}, {"target": "USP10 isoform 2 (UniProt Q14694)", "log2 fold change": "0.04 (inactive)"}, {"target": "ZMYM4 (UniProt Q5VZL5)", "log2 fold change": "0.016 (inactive)"}, {"target": "USP16 (UniProt Q9Y5T5)", "log2 fold change": "0.081 (inactive)"}, {"target": "VPS54 (UniProt Q9P1Q0)", "log2 fold change": "0.105 (inactive)"}, {"target": "ZDHHC18 (UniProt Q9NUE0)", "log2 fold change": "0.042 (inactive)"}, {"target": "YRDC (UniProt Q86U90)", "log2 fold change": "-0.1 (inactive)"}, {"target": "WRNIP1 (UniProt Q96S55)", "sequence (Q96S55 whole entry, looked up)": "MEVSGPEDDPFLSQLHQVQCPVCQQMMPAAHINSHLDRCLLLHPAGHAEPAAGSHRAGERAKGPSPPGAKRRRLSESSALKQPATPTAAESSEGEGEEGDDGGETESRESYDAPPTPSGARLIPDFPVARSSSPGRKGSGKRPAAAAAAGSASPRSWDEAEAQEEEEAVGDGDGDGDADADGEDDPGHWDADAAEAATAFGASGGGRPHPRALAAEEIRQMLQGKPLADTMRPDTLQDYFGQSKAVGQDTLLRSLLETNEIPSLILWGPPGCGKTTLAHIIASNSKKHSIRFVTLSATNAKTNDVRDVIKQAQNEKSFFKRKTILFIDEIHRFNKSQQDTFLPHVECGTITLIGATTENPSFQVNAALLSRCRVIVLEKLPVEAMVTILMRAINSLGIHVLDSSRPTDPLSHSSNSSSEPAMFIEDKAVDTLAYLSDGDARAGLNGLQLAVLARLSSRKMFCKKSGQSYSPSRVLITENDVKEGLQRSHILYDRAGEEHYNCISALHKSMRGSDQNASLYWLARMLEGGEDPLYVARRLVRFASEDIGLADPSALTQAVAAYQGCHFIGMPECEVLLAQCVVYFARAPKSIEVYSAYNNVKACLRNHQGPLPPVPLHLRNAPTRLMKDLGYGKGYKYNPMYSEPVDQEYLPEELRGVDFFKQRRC", "log2 fold change": "0.222 (active)"}, {"target": "ZMYM2 (UniProt Q9UBW7)", "log2 fold change": "-0.018 (inactive)"}, {"target": "YDJC (UniProt A8MPS7)", "log2 fold change": "-0.036 (inactive)"}, {"target": "ZFYVE19 (UniProt Q96K21)", "log2 fold change": "-0.04 (inactive)"}, {"target": "WDR7 (UniProt Q9Y4E6)", "log2 fold change": "-0.055 (inactive)"}, {"target": "WDR91 (UniProt A4D1P6)", "sequence (A4D1P6 whole entry, looked up)": "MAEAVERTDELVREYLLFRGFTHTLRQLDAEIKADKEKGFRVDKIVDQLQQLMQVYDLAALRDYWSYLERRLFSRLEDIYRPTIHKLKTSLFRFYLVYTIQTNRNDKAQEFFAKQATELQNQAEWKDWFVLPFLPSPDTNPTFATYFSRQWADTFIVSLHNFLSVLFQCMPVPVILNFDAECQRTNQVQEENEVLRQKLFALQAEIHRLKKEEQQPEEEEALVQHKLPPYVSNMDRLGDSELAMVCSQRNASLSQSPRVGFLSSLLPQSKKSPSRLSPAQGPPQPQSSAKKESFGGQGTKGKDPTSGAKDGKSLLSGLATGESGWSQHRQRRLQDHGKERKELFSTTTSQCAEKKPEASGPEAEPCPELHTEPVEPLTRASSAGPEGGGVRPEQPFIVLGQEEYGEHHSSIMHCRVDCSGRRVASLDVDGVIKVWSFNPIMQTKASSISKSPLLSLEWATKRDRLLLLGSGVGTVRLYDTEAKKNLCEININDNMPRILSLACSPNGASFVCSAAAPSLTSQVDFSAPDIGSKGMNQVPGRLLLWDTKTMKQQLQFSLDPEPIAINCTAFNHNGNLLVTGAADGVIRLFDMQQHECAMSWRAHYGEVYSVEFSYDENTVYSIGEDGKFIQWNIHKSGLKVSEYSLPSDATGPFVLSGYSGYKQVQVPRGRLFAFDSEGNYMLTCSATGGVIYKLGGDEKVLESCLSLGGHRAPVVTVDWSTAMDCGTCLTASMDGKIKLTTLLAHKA", "log2 fold change": "0.1 (inactive)"}, {"target": "ZNHIT6 (UniProt Q9NWK9)", "log2 fold change": "0.118 (inactive)"}, {"target": "UTP18 (UniProt Q9Y5J1)", "log2 fold change": "0.006 (inactive)"}, {"target": "USE1 (UniProt Q9NZ43)", "log2 fold change": "-0.037 (inactive)"}, {"target": "XPO5 (UniProt Q9HAV4)", "log2 fold change": "0.012 (inactive)"}, {"target": "ZC3H13 (UniProt Q5T200)", "sequence (Q5T200 whole entry, looked up)": "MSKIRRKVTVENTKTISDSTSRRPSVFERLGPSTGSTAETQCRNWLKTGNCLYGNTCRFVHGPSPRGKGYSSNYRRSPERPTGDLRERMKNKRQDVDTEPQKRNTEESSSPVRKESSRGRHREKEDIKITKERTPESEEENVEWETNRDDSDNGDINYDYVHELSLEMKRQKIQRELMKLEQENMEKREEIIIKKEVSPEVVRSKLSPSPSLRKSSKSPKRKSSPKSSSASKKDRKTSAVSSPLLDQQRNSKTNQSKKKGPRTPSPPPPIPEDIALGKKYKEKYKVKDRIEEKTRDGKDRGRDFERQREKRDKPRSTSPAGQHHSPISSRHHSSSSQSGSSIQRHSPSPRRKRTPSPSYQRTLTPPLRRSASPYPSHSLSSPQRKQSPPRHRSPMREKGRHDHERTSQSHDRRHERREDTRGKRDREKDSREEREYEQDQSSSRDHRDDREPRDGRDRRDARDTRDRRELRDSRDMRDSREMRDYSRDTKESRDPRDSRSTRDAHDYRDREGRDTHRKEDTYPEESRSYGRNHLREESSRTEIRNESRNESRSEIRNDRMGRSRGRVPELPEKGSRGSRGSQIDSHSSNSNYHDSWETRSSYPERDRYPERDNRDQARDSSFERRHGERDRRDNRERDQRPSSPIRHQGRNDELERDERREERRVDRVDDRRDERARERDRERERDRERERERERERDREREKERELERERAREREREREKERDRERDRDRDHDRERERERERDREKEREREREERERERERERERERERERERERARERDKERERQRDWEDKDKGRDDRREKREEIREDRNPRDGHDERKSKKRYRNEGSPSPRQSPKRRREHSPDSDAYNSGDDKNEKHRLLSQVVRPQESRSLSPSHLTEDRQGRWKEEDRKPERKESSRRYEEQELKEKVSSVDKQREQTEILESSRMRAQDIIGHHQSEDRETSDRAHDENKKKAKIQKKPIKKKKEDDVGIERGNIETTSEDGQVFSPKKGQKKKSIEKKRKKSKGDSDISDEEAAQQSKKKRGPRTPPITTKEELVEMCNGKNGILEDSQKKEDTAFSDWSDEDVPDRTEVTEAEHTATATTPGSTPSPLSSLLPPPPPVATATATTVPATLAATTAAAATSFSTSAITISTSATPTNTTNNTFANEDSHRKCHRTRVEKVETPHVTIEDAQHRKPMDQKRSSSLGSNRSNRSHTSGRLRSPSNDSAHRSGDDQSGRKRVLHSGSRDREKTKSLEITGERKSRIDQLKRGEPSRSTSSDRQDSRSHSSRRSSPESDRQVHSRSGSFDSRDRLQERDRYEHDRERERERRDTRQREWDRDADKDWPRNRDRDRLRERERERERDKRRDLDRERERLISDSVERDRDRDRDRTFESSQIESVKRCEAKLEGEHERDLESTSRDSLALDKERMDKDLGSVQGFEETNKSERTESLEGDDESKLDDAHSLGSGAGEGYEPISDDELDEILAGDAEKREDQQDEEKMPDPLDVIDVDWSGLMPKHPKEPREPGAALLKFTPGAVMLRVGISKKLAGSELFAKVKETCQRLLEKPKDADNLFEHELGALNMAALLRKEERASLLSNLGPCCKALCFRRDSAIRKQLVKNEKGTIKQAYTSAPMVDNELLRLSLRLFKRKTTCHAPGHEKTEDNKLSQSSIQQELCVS", "log2 fold change": "0.021 (inactive)"}, {"target": "VPS18 (UniProt Q9P253)", "sequence (Q9P253 whole entry, looked up)": "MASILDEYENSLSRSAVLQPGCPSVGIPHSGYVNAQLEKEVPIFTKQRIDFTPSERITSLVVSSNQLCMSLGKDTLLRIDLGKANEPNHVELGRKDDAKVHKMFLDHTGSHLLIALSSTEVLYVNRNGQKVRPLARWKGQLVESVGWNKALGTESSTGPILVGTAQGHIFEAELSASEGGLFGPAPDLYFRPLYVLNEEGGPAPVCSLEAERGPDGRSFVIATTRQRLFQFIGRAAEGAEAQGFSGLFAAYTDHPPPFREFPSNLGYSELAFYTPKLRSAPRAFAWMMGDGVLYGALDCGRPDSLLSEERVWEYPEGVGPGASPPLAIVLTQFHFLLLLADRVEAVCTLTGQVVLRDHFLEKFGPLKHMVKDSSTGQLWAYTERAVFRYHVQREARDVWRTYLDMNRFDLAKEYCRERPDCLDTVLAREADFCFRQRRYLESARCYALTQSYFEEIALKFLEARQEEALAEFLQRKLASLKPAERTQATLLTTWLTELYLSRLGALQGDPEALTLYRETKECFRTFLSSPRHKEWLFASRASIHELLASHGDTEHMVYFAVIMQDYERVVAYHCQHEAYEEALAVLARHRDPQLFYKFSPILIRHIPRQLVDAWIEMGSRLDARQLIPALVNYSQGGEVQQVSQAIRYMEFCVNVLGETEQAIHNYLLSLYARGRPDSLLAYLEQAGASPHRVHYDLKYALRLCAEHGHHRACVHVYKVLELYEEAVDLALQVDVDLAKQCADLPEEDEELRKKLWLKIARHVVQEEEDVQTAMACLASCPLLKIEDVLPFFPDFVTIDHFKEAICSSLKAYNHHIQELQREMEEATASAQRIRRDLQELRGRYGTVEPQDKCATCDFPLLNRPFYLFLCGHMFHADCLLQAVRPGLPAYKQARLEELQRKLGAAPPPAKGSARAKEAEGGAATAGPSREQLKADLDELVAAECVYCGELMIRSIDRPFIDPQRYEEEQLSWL", "log2 fold change": "-0.125 (inactive)"}, {"target": "USP48 (UniProt Q86UV5)", "log2 fold change": "0.018 (inactive)"}, {"target": "UTP3 (UniProt Q9NQZ2)", "log2 fold change": "0.005 (inactive)"}, {"target": "WAC (UniProt Q9BTA9)", "log2 fold change": "0.118 (inactive)"}, {"target": "VASP (UniProt P50552)", "log2 fold change": "-0.007 (inactive)"}]}, {"compound": "COc1cc(Nc2ncc3c(n2)-c2ccc(Cl)cc2C(c2c(F)cccc2OC)=NC3)ccc1C(=O)O [alisertib]", "experiment": "log2 fold change, soluble protein after heating vs DMSO (PISA); higher = thermal stabilisation; K562 lysate, 10 uM; active = over 0.2 and 3.5 SD of the protein, either way, in both replicates (recomputed)", "how_it_was_run": "as §1", "values": [{"target": "UPF3B (UniProt Q9BZI7)", "log2 fold change": "0.021 (inactive)"}, {"target": "YWHAQ (UniProt P27348)", "log2 fold change": "-0.014 (inactive)"}, {"target": "ZNF609 (UniProt O15014)", "log2 fold change": "-0.01 (inactive)"}, {"target": "WRB (UniProt O00258)", "log2 fold change": "-0.028 (inactive)"}, {"target": "VPS72 (UniProt Q15906)", "log2 fold change": "-0.058 (inactive)"}, {"target": "YTHDC2 (UniProt Q9H6S0)", "log2 fold change": "-0.026 (inactive)"}, {"target": "WDR77 (UniProt Q9BQA1)", "log2 fold change": "-0.031 (inactive)"}, {"target": "ZC3HC1 (UniProt Q86WB0)", "log2 fold change": "0.022 (inactive)"}, {"target": "ZNF217 (UniProt O75362)", "log2 fold change": "0.032 (inactive)"}, {"target": "USP10 isoform 2 (UniProt Q14694)", "log2 fold change": "0.012 (inactive)"}, {"target": "ZMYM4 (UniProt Q5VZL5)", "log2 fold change": "-0.004 (inactive)"}, {"target": "USP16 (UniProt Q9Y5T5)", "log2 fold change": "-0.011 (inactive)"}, {"target": "VPS54 (UniProt Q9P1Q0)", "log2 fold change": "-0.024 (inactive)"}, {"target": "ZDHHC18 (UniProt Q9NUE0)", "log2 fold change": "-0.131 (inactive)"}, {"target": "YRDC (UniProt Q86U90)", "log2 fold change": "-0.014 (inactive)"}, {"target": "WRNIP1 (UniProt Q96S55)", "log2 fold change": "-0.022 (inactive)"}, {"target": "ZMYM2 (UniProt Q9UBW7)", "log2 fold change": "-0.077 (inactive)"}, {"target": "YDJC (UniProt A8MPS7)", "log2 fold change": "0.035 (inactive)"}, {"target": "ZFYVE19 (UniProt Q96K21)", "log2 fold change": "0.008 (inactive)"}, {"target": "WDR7 (UniProt Q9Y4E6)", "log2 fold change": "-0.007 (inactive)"}, {"target": "WDR91 (UniProt A4D1P6)", "log2 fold change": "0.013 (inactive)"}, {"target": "ZNHIT6 (UniProt Q9NWK9)", "log2 fold change": "-0.021 (inactive)"}, {"target": "UTP18 (UniProt Q9Y5J1)", "log2 fold change": "-0.032 (inactive)"}, {"target": "USE1 (UniProt Q9NZ43)", "log2 fold change": "-0.059 (inactive)"}, {"target": "XPO5 (UniProt Q9HAV4)", "log2 fold change": "-0.004 (inactive)"}, {"target": "ZC3H13 (UniProt Q5T200)", "log2 fold change": "-0.362 (active)"}, {"target": "VPS18 (UniProt Q9P253)", "log2 fold change": "0.005 (inactive)"}, {"target": "USP48 (UniProt Q86UV5)", "log2 fold change": "-0.015 (inactive)"}, {"target": "UTP3 (UniProt Q9NQZ2)", "log2 fold change": "-0.042 (inactive)"}, {"target": "WAC (UniProt Q9BTA9)", "log2 fold change": "-0.019 (inactive)"}, {"target": "VASP (UniProt P50552)", "log2 fold change": "0.018 (inactive)"}]}, {"compound": "COc1cc2nc(-c3cc(F)ccc3O)nc(N[C@@H]3CNC[C@H]3C(C)(C)O)c2cc1OC", "experiment": "log2 fold change, soluble protein after heating vs DMSO (PISA); higher = thermal stabilisation; K562 lysate, 10 uM; active = over 0.2 and 3.5 SD of the protein, either way, in both replicates (recomputed)", "how_it_was_run": "as §1", "values": [{"target": "UPF3B (UniProt Q9BZI7)", "log2 fold change": "-0.021 (inactive)"}, {"target": "YWHAQ (UniProt P27348)", "log2 fold change": "0.008 (inactive)"}, {"target": "ZNF609 (UniProt O15014)", "log2 fold change": "0.018 (inactive)"}, {"target": "WRB (UniProt O00258)", "log2 fold change": "0.022 (inactive)"}, {"target": "VPS72 (UniProt Q15906)", "log2 fold change": "-0.017 (inactive)"}, {"target": "YTHDC2 (UniProt Q9H6S0)", "log2 fold change": "-0.029 (inactive)"}, {"target": "WDR77 (UniProt Q9BQA1)", "log2 fold change": "-0.024 (inactive)"}, {"target": "ZC3HC1 (UniProt Q86WB0)", "log2 fold change": "-0.013 (inactive)"}, {"target": "ZNF217 (UniProt O75362)", "log2 fold change": "0.219 (inactive)"}, {"target": "USP10 isoform 2 (UniProt Q14694)", "log2 fold change": "-0.009 (inactive)"}, {"target": "ZMYM4 (UniProt Q5VZL5)", "log2 fold change": "0.004 (inactive)"}, {"target": "USP16 (UniProt Q9Y5T5)", "log2 fold change": "-0.003 (inactive)"}, {"target": "VPS54 (UniProt Q9P1Q0)", "log2 fold change": "0.071 (inactive)"}, {"target": "ZDHHC18 (UniProt Q9NUE0)", "log2 fold change": "-0.036 (inactive)"}, {"target": "YRDC (UniProt Q86U90)", "log2 fold change": "-0.004 (inactive)"}, {"target": "WRNIP1 (UniProt Q96S55)", "log2 fold change": "-0.014 (inactive)"}, {"target": "ZMYM2 (UniProt Q9UBW7)", "log2 fold change": "0.087 (inactive)"}, {"target": "YDJC (UniProt A8MPS7)", "log2 fold change": "0.007 (inactive)"}, {"target": "ZFYVE19 (UniProt Q96K21)", "log2 fold change": "0 (inactive)"}, {"target": "WDR7 (UniProt Q9Y4E6)", "log2 fold change": "-0.01 (inactive)"}, {"target": "WDR91 (UniProt A4D1P6)", "log2 fold change": "-0.007 (inactive)"}, {"target": "ZNHIT6 (UniProt Q9NWK9)", "log2 fold change": "-0.022 (inactive)"}, {"target": "UTP18 (UniProt Q9Y5J1)", "log2 fold change": "-0.05 (inactive)"}, {"target": "USE1 (UniProt Q9NZ43)", "log2 fold change": "0.039 (inactive)"}, {"target": "XPO5 (UniProt Q9HAV4)", "log2 fold change": "0 (inactive)"}, {"target": "ZC3H13 (UniProt Q5T200)", "log2 fold change": "0.016 (inactive)"}, {"target": "VPS18 (UniProt Q9P253)", "log2 fold change": "-0.006 (inactive)"}, {"target": "USP48 (UniProt Q86UV5)", "log2 fold change": "0.09 (inactive)"}, {"target": "UTP3 (UniProt Q9NQZ2)", "log2 fold change": "-0.002 (inactive)"}, {"target": "WAC (UniProt Q9BTA9)", "log2 fold change": "-0.01 (inactive)"}, {"target": "VASP (UniProt P50552)", "log2 fold change": "0.009 (inactive)"}]}]}
